# For part of these data: Measured potencies and affinities stand elsewhere.
# Tests used:
# Design in all cases: scale not given: direction of the effect not stated beside the values
# [1] = target: Protein translocase subunit SecA (Escherichia coli (strain K12)) (UniProt P10408); test: Assay to Identify E. coli SecA ATPase Inhibitors; format: functional; conditions: 30 µM
# [2] = target: T1, Ubiquitin-activating enzyme e1, putative (Leishmania donovani (strain BPK282A1)) (UniProt E9BSI1); test: Leishmania donovani Ubiquitin Activating Enzyme (LdE1); format: functional; conditions: 30 µM
# T1 sequence (whole entry): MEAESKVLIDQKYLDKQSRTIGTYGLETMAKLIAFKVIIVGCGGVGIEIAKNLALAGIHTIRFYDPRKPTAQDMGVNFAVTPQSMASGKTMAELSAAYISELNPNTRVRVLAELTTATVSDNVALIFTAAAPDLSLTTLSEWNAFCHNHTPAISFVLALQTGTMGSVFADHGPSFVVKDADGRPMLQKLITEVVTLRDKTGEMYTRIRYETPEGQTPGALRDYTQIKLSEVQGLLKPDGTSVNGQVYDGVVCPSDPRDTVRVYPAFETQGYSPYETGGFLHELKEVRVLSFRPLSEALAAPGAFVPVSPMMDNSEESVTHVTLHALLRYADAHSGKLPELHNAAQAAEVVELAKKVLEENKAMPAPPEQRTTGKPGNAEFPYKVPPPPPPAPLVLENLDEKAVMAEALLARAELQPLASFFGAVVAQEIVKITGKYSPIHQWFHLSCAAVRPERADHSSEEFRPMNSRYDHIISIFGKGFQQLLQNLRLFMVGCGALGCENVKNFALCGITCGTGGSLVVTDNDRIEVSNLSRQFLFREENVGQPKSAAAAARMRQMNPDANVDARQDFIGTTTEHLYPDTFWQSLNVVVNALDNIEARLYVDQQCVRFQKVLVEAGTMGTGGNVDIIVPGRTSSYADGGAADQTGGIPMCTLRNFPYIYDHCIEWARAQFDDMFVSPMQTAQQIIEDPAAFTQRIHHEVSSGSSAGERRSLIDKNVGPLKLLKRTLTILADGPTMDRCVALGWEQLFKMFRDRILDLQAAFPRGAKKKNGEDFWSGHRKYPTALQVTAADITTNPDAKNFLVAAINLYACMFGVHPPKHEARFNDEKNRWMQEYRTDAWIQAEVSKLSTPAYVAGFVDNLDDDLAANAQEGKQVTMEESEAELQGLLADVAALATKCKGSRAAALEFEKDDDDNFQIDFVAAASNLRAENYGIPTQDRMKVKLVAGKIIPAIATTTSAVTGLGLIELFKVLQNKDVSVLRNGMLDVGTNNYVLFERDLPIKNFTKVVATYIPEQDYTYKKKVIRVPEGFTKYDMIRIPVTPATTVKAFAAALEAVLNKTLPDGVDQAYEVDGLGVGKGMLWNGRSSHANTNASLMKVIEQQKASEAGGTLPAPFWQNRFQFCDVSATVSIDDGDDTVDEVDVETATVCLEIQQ
# [3] = target: AMP-activated protein kinase, AMPK (Homo sapiens) (UniProt P54646+O43741+P54619+Q9UGJ0+Q9Y478+Q13131+Q9UGI9); test: AMP-dependent Kinase enzyme assay. An in vitro enzyme assay that detects ADP turnover that is directly proportional to AMPK activity. This uses naive AMPK that is activated during the assay with MK-8722; format: functional; conditions: 30 µM
# [4] = target: Sialic acid-binding Ig-like lectin 9 (Homo sapiens) (UniProt Q9Y336); test: Hs-Siglec9 ALPHAscreen SOP 20170721; conditions: 10 µM
# Sequence of Sialic acid-binding Ig-like lectin 9 (Homo sapiens) (Q9Y336 whole entry): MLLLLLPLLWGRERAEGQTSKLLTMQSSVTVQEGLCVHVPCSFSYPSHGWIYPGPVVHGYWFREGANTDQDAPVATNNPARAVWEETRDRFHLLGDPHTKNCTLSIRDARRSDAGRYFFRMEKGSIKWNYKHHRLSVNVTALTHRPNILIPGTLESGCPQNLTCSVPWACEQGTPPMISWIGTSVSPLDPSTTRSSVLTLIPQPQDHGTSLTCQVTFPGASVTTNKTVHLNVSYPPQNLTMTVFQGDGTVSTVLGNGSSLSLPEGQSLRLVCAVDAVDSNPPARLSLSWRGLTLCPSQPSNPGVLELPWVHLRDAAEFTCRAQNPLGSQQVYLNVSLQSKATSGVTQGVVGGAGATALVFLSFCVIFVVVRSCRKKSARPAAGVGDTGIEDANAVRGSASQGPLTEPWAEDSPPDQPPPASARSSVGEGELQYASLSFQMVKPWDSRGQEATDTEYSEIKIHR
# [5] = system: Trypanosoma cruzi; test: Trypanosoma cruzi phosphomannomutase and mannose-1-phosphate guanylyltransferase assay; format: functional; conditions: 10 µM
# [6] = target: T2, Arginase-2, mitochondrial (Homo sapiens) (UniProt P78540); test: in vitro enzyme assay to detect the production of urea directly proportional to the activity of Arginase II; format: functional; conditions: 33.3 µM; also: in the data most compounds retested in dose-response had high values
# T2 sequence (whole entry): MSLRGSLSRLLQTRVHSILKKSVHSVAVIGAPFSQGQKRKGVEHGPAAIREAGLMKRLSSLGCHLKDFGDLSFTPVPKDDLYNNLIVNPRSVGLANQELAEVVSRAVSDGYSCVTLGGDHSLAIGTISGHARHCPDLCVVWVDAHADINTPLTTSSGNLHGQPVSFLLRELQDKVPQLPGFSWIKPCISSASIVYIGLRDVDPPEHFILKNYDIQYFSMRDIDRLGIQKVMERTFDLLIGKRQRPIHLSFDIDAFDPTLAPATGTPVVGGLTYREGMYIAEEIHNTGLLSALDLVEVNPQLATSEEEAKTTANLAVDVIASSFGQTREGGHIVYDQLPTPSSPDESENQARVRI
# [7] = target: T3, Proteasome subunit beta (Trypanosoma cruzi) (UniProt O96673); test: Trypanosoma cruzi proteasome chymotrypsin-like activity (TcProtChymo) assay.; also: in the data most compounds retested in dose-response had high values; format: functional; conditions: 9.37 µM
# T3 sequence (whole entry): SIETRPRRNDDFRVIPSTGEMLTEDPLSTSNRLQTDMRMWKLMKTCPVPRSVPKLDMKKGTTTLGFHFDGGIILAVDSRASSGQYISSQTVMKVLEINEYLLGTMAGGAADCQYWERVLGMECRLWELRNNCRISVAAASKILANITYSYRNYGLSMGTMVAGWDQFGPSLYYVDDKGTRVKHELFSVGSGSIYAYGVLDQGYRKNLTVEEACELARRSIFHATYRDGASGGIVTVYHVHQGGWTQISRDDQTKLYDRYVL
# [8] = species on record: Homo sapiens; test: To identify inhibition of the IFN signalling (Jak-Stat) pathway via expression of an eGFP reporter gene under the control of an IFN-stimulated response element (ISRE) containing MxA promoter.; format: functional; conditions: 30 µM
# [9] = target: T4, Tyrosyl-tRNA synthetase, putative (Trypanosoma cruzi (strain CL Brener)) (UniProt Q4DSP6); test: Trypanosoma cruzi tyrosyl tRNA synthetase (TcYRS) _High Tyrosine SOP; format: functional; conditions: 30 µM; also: in the data most compounds retested in dose-response had high values
# T4 sequence (whole entry): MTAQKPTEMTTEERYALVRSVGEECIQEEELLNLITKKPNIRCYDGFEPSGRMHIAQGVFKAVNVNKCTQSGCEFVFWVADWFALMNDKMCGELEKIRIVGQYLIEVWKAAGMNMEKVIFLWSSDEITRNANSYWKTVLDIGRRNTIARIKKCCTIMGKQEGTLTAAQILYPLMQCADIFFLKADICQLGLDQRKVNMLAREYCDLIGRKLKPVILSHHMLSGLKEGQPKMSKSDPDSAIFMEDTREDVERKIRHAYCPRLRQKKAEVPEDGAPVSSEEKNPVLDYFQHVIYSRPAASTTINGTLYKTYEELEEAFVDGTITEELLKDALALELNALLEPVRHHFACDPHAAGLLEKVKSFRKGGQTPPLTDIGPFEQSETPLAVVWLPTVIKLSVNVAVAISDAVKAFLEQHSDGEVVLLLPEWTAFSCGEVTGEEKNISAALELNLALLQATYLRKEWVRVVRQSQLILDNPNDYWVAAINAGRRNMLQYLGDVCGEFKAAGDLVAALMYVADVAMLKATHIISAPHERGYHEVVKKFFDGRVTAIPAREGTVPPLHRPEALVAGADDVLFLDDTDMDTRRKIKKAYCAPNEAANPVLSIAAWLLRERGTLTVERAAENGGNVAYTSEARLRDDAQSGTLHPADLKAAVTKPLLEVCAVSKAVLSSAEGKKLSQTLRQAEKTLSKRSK
# [10] = target: T4, Tyrosyl-tRNA synthetase, putative (Trypanosoma cruzi (strain CL Brener)); test: Trypanosoma cruzi tyrosyl tRNA synthetase (TcYRS) SOP; format: functional; conditions: 30 µM
# [11] = target: Chromo domain-containing protein 1 (Saccharomyces cerevisiae (strain ATCC 204508 / S288c) (Baker's yeast)) (UniProt P32657); test: ScCHD-1 Enzyme Inhibition Assay; format: functional; conditions: 30 µM; also: in the data most compounds retested in dose-response had high values
# Sequence of Chromo domain-containing protein 1 (Saccharomyces cerevisiae (strain ATCC 204508 / S288c) (Baker's yeast)) (P32657 whole entry, the tested form may be a part): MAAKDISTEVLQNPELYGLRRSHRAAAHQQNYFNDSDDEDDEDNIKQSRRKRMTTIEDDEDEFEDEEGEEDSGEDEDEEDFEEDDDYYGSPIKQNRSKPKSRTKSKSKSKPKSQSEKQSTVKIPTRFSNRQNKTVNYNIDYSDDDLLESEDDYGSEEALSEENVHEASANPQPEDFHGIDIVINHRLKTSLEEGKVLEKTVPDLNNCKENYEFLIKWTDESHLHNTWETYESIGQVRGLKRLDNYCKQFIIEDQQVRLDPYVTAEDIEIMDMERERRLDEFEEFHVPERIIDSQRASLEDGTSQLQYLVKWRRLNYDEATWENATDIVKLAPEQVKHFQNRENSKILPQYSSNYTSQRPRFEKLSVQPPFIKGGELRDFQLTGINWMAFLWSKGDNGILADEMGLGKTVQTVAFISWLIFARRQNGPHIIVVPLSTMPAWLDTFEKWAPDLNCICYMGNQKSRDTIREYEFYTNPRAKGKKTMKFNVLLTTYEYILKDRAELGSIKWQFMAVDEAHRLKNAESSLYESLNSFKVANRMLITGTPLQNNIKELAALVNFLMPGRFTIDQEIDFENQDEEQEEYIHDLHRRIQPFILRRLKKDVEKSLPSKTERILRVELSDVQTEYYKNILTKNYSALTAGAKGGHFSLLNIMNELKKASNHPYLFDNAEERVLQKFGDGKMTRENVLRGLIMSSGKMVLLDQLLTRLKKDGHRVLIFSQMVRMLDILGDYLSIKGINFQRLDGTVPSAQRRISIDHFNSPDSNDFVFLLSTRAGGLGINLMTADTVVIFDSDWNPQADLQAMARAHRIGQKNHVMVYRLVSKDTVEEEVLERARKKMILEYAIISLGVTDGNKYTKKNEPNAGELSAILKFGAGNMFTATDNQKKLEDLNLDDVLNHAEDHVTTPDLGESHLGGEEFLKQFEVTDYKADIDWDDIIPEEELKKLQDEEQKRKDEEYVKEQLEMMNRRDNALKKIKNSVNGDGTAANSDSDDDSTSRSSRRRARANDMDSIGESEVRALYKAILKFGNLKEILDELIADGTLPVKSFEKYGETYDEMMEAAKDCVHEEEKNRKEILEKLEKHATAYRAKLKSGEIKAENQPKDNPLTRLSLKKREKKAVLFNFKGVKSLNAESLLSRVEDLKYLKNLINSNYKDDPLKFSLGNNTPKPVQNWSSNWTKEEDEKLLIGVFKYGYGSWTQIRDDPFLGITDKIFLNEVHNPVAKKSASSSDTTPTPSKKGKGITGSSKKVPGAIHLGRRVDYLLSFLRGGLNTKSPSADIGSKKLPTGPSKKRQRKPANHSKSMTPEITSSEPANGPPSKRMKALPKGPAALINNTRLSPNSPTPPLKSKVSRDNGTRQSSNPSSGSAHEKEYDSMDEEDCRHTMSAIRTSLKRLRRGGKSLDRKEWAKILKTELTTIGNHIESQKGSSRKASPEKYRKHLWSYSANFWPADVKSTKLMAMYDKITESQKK
# Sequence of Protein translocase subunit SecA (Escherichia coli (strain K12)) (P10408 whole entry): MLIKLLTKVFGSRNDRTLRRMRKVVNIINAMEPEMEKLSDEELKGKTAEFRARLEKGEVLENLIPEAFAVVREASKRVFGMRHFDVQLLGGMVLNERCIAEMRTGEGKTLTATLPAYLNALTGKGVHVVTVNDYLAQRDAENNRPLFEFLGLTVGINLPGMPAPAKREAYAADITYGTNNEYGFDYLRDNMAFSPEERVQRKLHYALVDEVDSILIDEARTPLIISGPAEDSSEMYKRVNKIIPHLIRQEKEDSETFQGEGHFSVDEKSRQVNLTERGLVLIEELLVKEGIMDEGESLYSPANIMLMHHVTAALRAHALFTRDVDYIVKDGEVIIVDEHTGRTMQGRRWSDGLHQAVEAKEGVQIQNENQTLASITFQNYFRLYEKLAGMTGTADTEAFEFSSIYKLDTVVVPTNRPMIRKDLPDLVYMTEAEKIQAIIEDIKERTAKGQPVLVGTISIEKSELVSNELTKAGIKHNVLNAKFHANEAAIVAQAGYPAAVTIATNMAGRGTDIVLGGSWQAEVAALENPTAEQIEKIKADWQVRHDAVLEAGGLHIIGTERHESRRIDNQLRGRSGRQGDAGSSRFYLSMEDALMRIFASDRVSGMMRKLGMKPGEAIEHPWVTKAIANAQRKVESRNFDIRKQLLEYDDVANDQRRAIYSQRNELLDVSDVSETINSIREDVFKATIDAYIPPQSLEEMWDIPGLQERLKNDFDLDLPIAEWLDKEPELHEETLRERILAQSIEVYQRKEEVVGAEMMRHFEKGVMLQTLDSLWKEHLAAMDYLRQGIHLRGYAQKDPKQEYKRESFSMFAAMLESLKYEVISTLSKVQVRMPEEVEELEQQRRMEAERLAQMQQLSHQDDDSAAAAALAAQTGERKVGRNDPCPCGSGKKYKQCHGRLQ
Structure (SMILES),Percent Effect [1] [%],Percent Effect [2] [%],Percent Effect [3] [%],Percent Effect [4] [%],Percent Effect [5] [%],Percent Effect [6] [%],Percent Effect [7] [%],Percent Effect [8] [%],Percent Effect [9] [%],Percent Effect [10] [%],Percent Effect [11] [%]
Cc1ncccc1OC1(C(=O)NCCNc2ccccc2)CCNCC1,-3.81,2.7,-15.1,6.77,3.48,-1.91,5.86,20.1,5.82,9.76,-4.02
CCc1nccn1C1CCCN(C(=O)c2cnn3ccc(C)nc23)C1 (stereo unspecified),-3.42,-2.7,-5.57,1.51,-0.283,-2,4.5,4.32,5.42,-6.17,-7.37
COc1ccc(C2CCCN2C(=O)c2csc(NC(C)=O)n2)cc1 (stereo unspecified),-5.5,18.2,41.8,-5.49,-3.37,2.85,4.56,17.3,6.8,12.2,-8.21
COc1cccc(OCC2CCCN(C3CCN(C(C)=O)CC3)C2)c1 (stereo unspecified),-0.921,5.41,0.304,-4.78,-3.67,1.43,18.4,-5.82,4.76,12.2,-2.6
CCNC(=O)c1cnc(Cc2ccc(F)cc2)s1,-3.2,-2.67,3.74,1.03,-1.27,4.17,8.72,14.1,3.83,8.64,-2.95
O=C(c1ccn(-c2cccc(F)c2)n1)N1CCCC(n2cccn2)C1 (stereo unspecified),-4.17,2.6,4.13,0.275,5.78,-1.05,13.3,2.64,0,7.06,-16.1
Cc1nc(CN2CCCC(NCc3ccsc3)C2)no1 (stereo unspecified),1.07,18.2,-3.38,-6.19,-7.3,4.63,16.1,20.4,4.85,12.2,-8.54
CC1N(CC2CC2)C(=O)COC12CCN(Cc1nccs1)CC2 (stereo unspecified),-2.73,11,-7.81,11.6,5.56,-2,11.2,-5.88,4.17,6.17,-5.43
Cc1nc(CN2CCCC(NCCOc3ccccc3)C2)no1 (stereo unspecified),-2.53,2.53,-4.3,-3.12,-1.98,2.28,28.9,-12.5,2.46,-1.27,-6.02
CC(Cn1cccn1)NC(=O)NCc1ccc(S(N)(=O)=O)cc1 (stereo unspecified),-1.8,15.6,6.57,-7.88,-1.27,-1.05,13.7,6,9.52,23.5,-18.9
CCC(=O)Nc1ccc2c(c1)CN(C(=O)c1ccco1)CC2,-1.48,15.6,8.06,-13,-1.48,-1.94,9.4,33.1,3.17,14.1,-8.67
COC(=O)c1sccc1NC(=O)C1CCCN1C(=O)c1ccco1 (stereo unspecified),-0.782,-15.3,13.2,-14.9,-8.84,-3.53,20.4,1.28,-3.16,2.56,-2.51
CN1CCCC[C@@H]2[C@H]1[C@@H](c1ccccc1)CCN2C(=O)c1cnccn1,-4.56,1.35,4.14,1.98,0.988,-3.48,21.2,-2.99,5.38,11.7,-17.5
Cn1cccc1C(=O)NCc1cnc2n1CCN(C(=O)N1CCCC1)C2,-5.97,16,-1.93,4.39,6.18,-45,7.86,3.79,2.08,12.5,-6.82
O=C(NCc1ccoc1)NC1CCCN(c2ncccn2)C1 (stereo unspecified),-3.31,7.89,6.88,0.569,4.97,-8.28,15.8,20.9,3.19,13,-3.64
COCCn1ccc(=O)c(OCC(=O)Nc2cccc(C(C)=O)c2)c1C,-2.27,12,3.85,5.25,0.982,-5.11,13.5,-24.6,8.47,20.5,-3.7
CC1c2ncc(CNC(=O)C3CC3)n2CCN1Cc1cnn(C)c1 (stereo unspecified),-0.181,8,-3.48,-1.35,6.56,-55.4,13.8,5.07,3.12,12.5,-7.95
COCCc1noc(CN2CCCC(Cn3nc(C)nc3C)C2)n1 (stereo unspecified),-3.69,16.2,-5.81,6.95,0.472,-7.62,3.6,8.21,10.3,23.5,-11.8
CNC(=O)C1(CCCc2cccnc2)CCCCN1 (stereo unspecified),-1.25,23,5.4,-8.22,3.95,0.696,17.6,19,1.07,9.09,-15.7
CCS(=O)(=O)N1CCCc2ccc(NC(=O)Cc3ccc(F)cc3)cc21,0.369,7.79,-1.04,-9.41,-5.82,0.645,8.53,65.4,-5.29,-6.41,-13.3
CC(O)CC(C)(C)CNC(=O)NCc1cccc(-n2ccnc2)c1 (stereo unspecified),-3.71,0,-1.99,-7.44,-2.83,-2.23,-2.83,18.3,-1.07,-1.24,4.12

# — ChEMBL document CHEMBL3988442, “University of Dundee, Small-Polar-MMV Screening Library” (2021)
